Measurements: PubChem BioAssay AID504329 (Southern Research Specialized Biocontainment Screening …, 2011)
Hit rate of the full screen: of about 340,000 compounds, about 1,000 (0.29%) were called active. Cut-off read from the data, not from the text of the source: inconclusive = inhibition above about 27% without an active follow-up result; inactive = below that. These entries were drawn from the full list. Entries with a potency or affinity are not part of this list.

Assay: NS1A inhibition, H1N1 influenza, cell based functional assay (AID 504329)
Conditions: percent inhibition, at 12.5 µM, active compounds read high

SMILES	inhibition
Cc1ccc(CN2CCC(n3nccc3NC(=O)CCOc3ccccc3)CC2)cc1C	-4.94% (inactive)
CCN1CCN(C(c2cc(OC)ccc2OC)c2nnnn2Cc2ccccc2)CC1 (centres undefined)	-5.45% (inactive)
Cc1cn(CC(=O)NCc2ccc3c(c2)OCO3)c(=O)[nH]c1=O	0.05% (inactive)
Cc1ccc(C(=O)COC(=O)CNC(=O)c2cccs2)cc1C	3.9% (inactive)
Cc1ccc(CS(=O)Cc2ccc(C(=O)NCCc3ccccc3)o2)cc1 (centres undefined)	3.5% (inactive)
COc1ccc(N2CCN(C(=O)c3c(C)nn(-c4ccccc4)c3C)CC2)cc1	1.11% (inactive)
COc1ccc(C(=O)Nc2ccc(Cl)cc2C(=O)N2CCCC(C)C2)cc1OC (centres undefined)	-10.1% (inactive)
O=S1(=O)[C@H]2CC3O[C@]2(C[C@@H]3c2ccc(F)cc2)CN1Cc1ccc(Cl)cc1	-1.02% (inactive)
COc1cc(C(=O)NC2CCN(Cc3nnnn3Cc3cccs3)CC2)cc(OC)c1OC	-19% (inactive)
CCCNc1ncnc2onc(C)c12	-5.28% (inactive)
Oc1cc(Nc2ccccc2)cc2cccnc12	3.79% (inactive)
O=C(Nc1ccncc1)c1cc2ccccc2cc1O	-5.8% (inactive)
Oc1cc(NCc2ccc(Cl)cc2)cc2cccnc12	-7.85% (inactive)
Clc1cnc(Nc2cccnc2)c(Cl)c1	-6.41% (inactive)
c1ccc(-c2csc(Nc3cccnc3)n2)nc1	14.1% (inactive)
Oc1cc(NCc2ccc(F)cc2)cc2cccnc12	-7.28% (inactive)
CC(=O)c1ccccc1OCC(O)CN1CCN(c2ccccn2)CC1 (centres undefined)	-18.6% (inactive)
CCOc1ccccc1N(CC(=O)Nc1ccccc1C(=O)N1CCOCC1)S(C)(=O)=O	-12.1% (inactive)
COC(=O)c1ccccc1NC(=O)Nc1cccnc1	-5.77% (inactive)
CCOP(=O)(OCC)C(NC(=O)Nc1ccc(Cl)cc1)C(N)=O (centres undefined)	-4.5% (inactive)
COc1cccc2cc(C(=O)NCC3CCCO3)c(=O)oc12 (centres undefined)	6.96% (inactive)
COc1ccc(/C(O)=C2\C(=O)C(=O)N(CCN3CCOCC3)C2c2ccccc2OC)cc1 (centres undefined)	-5.93% (inactive)
CCc1cccc(NC(=O)CSCc2cc(=O)[nH][nH]2)c1	4.49% (inactive)
Cc1cnc(-n2c(=S)[nH]c3ccccc3c2=O)s1	-7.74% (inactive)
O=C(NCc1cc(C(F)(F)F)ccc1F)C1CCC(=O)N(C2CC2)C1 (centres undefined)	-6.88% (inactive)

SMILES	inhibition
CCN1CCN(c2ccc(N)cc2)CC1	11.3% (inactive)
Nc1ccc(N2CCN(c3ccc(F)cc3)CC2)cc1	-1.58% (inactive)
N#Cc1ccc(C(=O)Nc2cc(C3CC3)nn2-c2ccccc2)cc1	-9.27% (inactive)
CC[n+]1c(C)sc2c3ccsc3ccc21	2.89% (inactive)
Cn1c(SCC(=O)Nc2ccc(C(N)=O)cc2)nc2c(c1=O)SCC2	-1.68% (inactive)
Oc1ccccc1N=Nc1ccccc1O	21.9% (inactive)
Oc1ccccc1N=N/C(=N/Nc1ccccc1O)c1ccccc1	-1.57% (inactive)
CC(=O)NC1C(Oc2ccccc2C)OC2COC(c3ccco3)OC2C1O (centres undefined)	-4.4% (inactive)
Cc1ccn(CC(=O)N2CCCC(C(=O)c3cccc4ccccc34)C2)n1 (centres undefined)	1.06% (inactive)
Cc1ccc(N2CC(C(=O)N3CCC(C(=O)NCCCOC(C)C)CC3)CC2=O)cc1 (centres undefined)	-11.9% (inactive)
COc1ccc(OCC(=O)N/N=C/c2cccc3cccnc23)cc1	27.8% (inactive)
Cc1ccccc1OCC(=O)N/N=C/c1cccc2cccnc12	11.7% (inactive)
O=C(COc1ccc(F)cc1)N/N=C/c1cccc2cccnc12	-1.12% (inactive)
COc1cccc(/C=N/NC(=O)COc2cccc3cccnc23)c1O	-3.74% (inactive)
Cc1ccc(C(F)(F)F)cc1NC(N)=S	5.01% (inactive)
Nn1cnnc1N/N=C/c1ccc(Cl)cc1Cl	-12.4% (inactive)
COc1ccc(/C=N/Nc2nncn2N)cc1Br	9.22% (inactive)
Cc1ccc(N(C)S(=O)(=O)c2ccc3[nH]cc(C(=O)NCCCN4CCOCC4)c(=O)c3c2)cc1C	4.79% (inactive)
Cc1cc(=O)[nH]c(N/N=C/c2ccccc2C(F)(F)F)n1	-5.35% (inactive)
Nc1ccc(N=Nc2ccccc2)c(N)n1	18% (inactive)
Nc1ccc(N=Nc2ccccc2)c2ccccc12	-3.26% (inactive)
COCCn1c(CN2CC(C)CC(C)C2)nc2c1c(=O)n(C)c(=O)n2C (centres undefined)	3.18% (inactive)
CN(C)c1ccc(/C=C/c2nc3ccccc3s2)cc1	-0.93% (inactive)
CN(C)c1ccc(/C=C/c2cc[n+](C)cc2)cc1	7.63% (inactive)
CC[n+]1c(/C=C/N(C)c2ccccc2)sc2ccc(Cl)cc21	0.72% (inactive)

SMILES	inhibition
CC[n+]1c(/C=C/C=C/N(C(C)=O)c2ccccc2)sc2ccccc21	25.6% (inactive)
CCOc1nc(SCCOc2ccccc2)nc(N(C)C)n1	21.4% (inactive)
COc1ccc(NS(=O)(=O)c2cccc(C(=O)N/N=C(\C)c3ccncc3)c2)cc1	-5.23% (inactive)
O=S1(=O)NC(=NCCc2ccccn2)c2ccccc21	-4.92% (inactive)
Cc1ccc2ccc3ccc(C)nc3c2n1	-7.29% (inactive)
Cc1ccc2cccnc2c1N	-4.2% (inactive)
O=Cc1ccc2ccc3cccnc3c2n1	9.05% (inactive)
Oc1c(Cl)cc(Cl)c2cccnc12	-14.4% (inactive)
Clc1cc2cccnc2c2ccccc12	-7.93% (inactive)
c1cnc2c(c1)ccc1ncccc12	-2.85% (inactive)
Clc1ccc2ccc3cccnc3c2n1	-25.7% (inactive)
CCc1cc(C(=O)N2CCCC(N3CCN(c4cccc(C(F)(F)F)c4)CC3)C2)n(C)n1 (centres undefined)	-0.25% (inactive)
CCO/C=C/C(O)(CNC(=O)COc1ccccc1F)C(F)(F)F (centres undefined)	-0.96% (inactive)
Cc1ccc(S(=O)(=O)N2CCN(S(=O)(=O)N3CCC(C)CC3)CC2)cc1C	2.71% (inactive)
CC(=O)Nc1nnc(SCC(=O)N2CCc3ccccc32)s1	-6.4% (inactive)
O=C(NNc1ccc(-c2csnn2)cc1)c1ccccc1C(F)(F)F	-23.8% (inactive)
CC1=C(C(=O)Nc2cc(C(=O)N3CCN(c4cccc(C)c4C)CC3)ccc2C)SCCO1	8.75% (inactive)
O=C(NC1=C(Nc2ccc(Cl)cc2)C(=O)c2ccccc2C1=O)c1ccccc1	12.2% (inactive)
O=C(NC1=C(Nc2ccc(F)cc2)C(=O)c2ccccc2C1=O)c1ccc(Cl)cc1	-4.19% (inactive)
CN(C1=C(NC(=O)c2ccccc2)C(=O)c2ccccc2C1=O)C1CCS(=O)(=O)C1 (centres undefined)	4.18% (inactive)
Cc1cccc(NC2=C(NC(=O)c3ccccc3)C(=O)c3ccccc3C2=O)c1	28.6% (inactive)
COc1ccc(NC(=O)CN2CCN(CC(=O)Nc3ccccc3Cl)CC2)cc1Cl	3.53% (inactive)
COc1cccc(CC(CC(=O)O)C(=O)Nc2cc(C)ccc2C)c1 (centres undefined)	2.74% (inactive)
CN1C(=O)/C(=C2\SC(=S)N(NC(=O)c3cccnc3)C2=O)c2ccccc21	6.82% (inactive)
O=C(CNC(=O)c1ccco1)N/N=C/c1c[nH]c2ccccc12	-1% (inactive)

SMILES	inhibition
COC(=O)C(=NNc1c(C)n(C)n(-c2ccccc2)c1=O)C(=O)OC	-4.26% (inactive)
Cc1c(NP(=O)(c2ccc(Br)cc2)c2ccc(Br)cc2)c(=O)n(-c2ccccc2)n1C	-4.88% (inactive)
Cc1c(NC(C)C)c(=O)n(-c2ccccc2)n1C	-3.1% (inactive)
Cc1c(NS(=O)(=O)c2ccc(Br)cc2)c(=O)n(-c2ccccc2)n1C	-8.19% (inactive)
Cc1c(C=C2C(=O)NC(=O)NC2=O)c(=O)n(-c2ccccc2)n1C	-5.56% (inactive)
Cc1c(NN=C(C#N)C#N)c(=O)n(-c2ccccc2)n1C	-11.5% (inactive)
CCS(=O)(=O)Nc1c(C)n(C)n(-c2ccccc2)c1=O	-2.8% (inactive)
C=CCSC(=S)Nc1c(C)n(C)n(-c2ccccc2)c1=O	-2.87% (inactive)
CCN(C(=O)COC(=O)CNS(=O)(=O)c1ccc2ccccc2c1)C1CCCCC1	-3.12% (inactive)
CCn1c(=O)[nH]c(=O)c2c(N)c(C(=O)c3ccccc3OC)sc21	14.2% (inactive)
CCC(CC)CN1CCC(CN2C(=O)C(=O)NC[C@@H]2[C@@H](C)CC)CC1	-5.8% (inactive)
CC(=O)c1cccc(NC(=O)C2CCN(C(=O)c3cccs3)CC2)c1	-11.1% (inactive)
Cc1ccc(SCC(=O)OCC(=O)Nc2ccc3[nH]c(=O)[nH]c3c2)cc1C	-0.9% (inactive)
COc1ccccc1NC(=O)/C(=C\c1cccs1)NC(=O)c1ccco1	2.01% (inactive)
COc1ccc2c(COC(=O)CC3Sc4ccccc4NC3=O)cc(=O)oc2c1 (centres undefined)	-3.14% (inactive)
Cc1c(NC(=O)CN2C(=O)C(=O)N(Cc3ccccc3)C2=O)c(=O)n(-c2ccccc2)n1C	-4.35% (inactive)
Cc1c(NC(=O)NCc2ccccc2)c(=O)n(-c2ccccc2)n1C	0.65% (inactive)
COc1ccc(/C=N/NC(=O)c2ccco2)cc1OCc1ccccc1	0.58% (inactive)
COc1ccc(/C=N/NC(=O)c2cc(C)oc2C)cc1OCc1ccccc1	9.7% (inactive)
CC(C)CCNC(=O)NC(=O)COc1ncnc2sccc12	-13.5% (inactive)
O=C(CSc1nncs1)Nc1cc(S(=O)(=O)N2CCOCC2)ccc1N1CCCC1	-2.14% (inactive)
O=C(COc1ccccc1[N+](=O)[O-])N1CCN(C(=O)c2ccco2)CC1	8.66% (inactive)
COc1ccc2c(c1)C(=NNC(=O)c1ccccn1)c1cc(OC)ccc1-2	-2.18% (inactive)
CCOc1ccc2c(c1)C(=NNC(=O)c1ccccn1)c1cc(OCC)ccc1-2	7.92% (inactive)
